{
  "source": "PubChem BioAssay (NCI)",
  "note": "About 83,000 compounds went through this panel and 20% of them were active in at least one assay; those are over-represented in the sample as a whole.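 Method: cells in 96-well plates; compound added at one concentration; 48 h incubation; percent growth measured; values under 10 scored active.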 The source made the active and inactive calls.",
  "data": [
    {"test_system": "SK-MEL-2 melanoma", "test": "NCI-60 one-dose screen, 48 h (100 = growth as untreated, 0 = no growth, -100 = all killed)", "conditions": "10 µM unless noted", "values": [
      {"smiles": "CCOc1ccc(NC2=C(Cl)C(=O)c3nc(C)ccc3C2=O)cc1", "growth": "-49.8% (active)"},
      {"smiles": "COc1cccc(/C=C(/C)c2ccc3cccc(OC)c3[o+]2)c1O", "growth": "106% (inactive)"},
      {"smiles": "NC(N)=Nc1ccc(Oc2cccc(NC(N)=Nc3ccc(Cl)c(C(F)(F)F)c3)c2)cc1", "growth": "83% (inactive)"},
      {"smiles": "COc1ccc(CCOc2cc3c(cc2OC)CCN(C(=O)NCc2cocn2)C3c2ccc(C)cc2C)cc1", "note": "(stereo not drawn)", "growth": "-7.32% (active)"},
      {"smiles": "O=C1C(c2ccccc2)=C(N2CCc3ccccc32)OC1(Cl)Cl", "growth": "92.2% (inactive)"},
      {"smiles": "O=C(NNc1nc2cc(F)ccc2n2c(CN3CCCC3)ccc12)c1cnccn1", "growth": "46% (inactive)"},
      {"smiles": "O=C(NNc1nc2cc(F)cc(F)c2n2cccc12)c1cnccn1", "growth": "32.6% (inactive)"},
      {"smiles": "O=C(O)c1ccc(-n2cc(CNc3cc(F)c(F)c(F)c3)c(-c3ccc(F)cc3)n2)cc1", "growth": "78.7% (inactive)"},
      {"smiles": "COc1ccc(NC2=C(Cl)C(=O)c3nc(C)ccc3C2=O)cc1OC", "growth": "100% (inactive)"},
      {"smiles": "O=C(NNc1nc2cc(F)c(F)cc2n2c(CN3CC4CNCC4C3)ccc12)c1cnccn1", "note": "(stereo not drawn)", "growth": "29.2% (inactive)"},
      {"smiles": "C[C@H](CCC(=O)NCc1ccc(C(=O)Nc2ccccc2N)cc1)[C@H]1CC[C@H]2[C@@H]3[C@@H](O)C[C@@H]4C[C@H](O)CC[C@]4(C)[C@H]3CC[C@]12C", "growth": "68.8% (inactive)"},
      {"smiles": "CC(=O)c1cc(C(=O)c2ccc(Br)cc2)n2cc(C)cc(C)c12", "growth": "102% (inactive)"},
      {"smiles": "NC(=O)c1cccc(-n2ccc3cc(NC(=O)Nc4ccc(N5CCOCC5)c(C(F)(F)F)c4)ccc32)n1", "growth": "1.78% (active)"},
      {"smiles": "COc1ccc2c(c1)c(CC(=O)[Se]CC(=O)O)c(C)n2C(=O)c1ccc(Cl)cc1", "growth": "102% (inactive)"},
      {"smiles": "CN(C)CCNC(=O)c1ccc(-c2nc3ccc4[nH]ncc4c3c3c2COCC3)cc1", "growth": "-69.7% (active)"},
      {"smiles": "COc1ccc2c(c1)c(CC(=O)[Se]CCC#N)c(C)n2C(=O)c1ccc(Cl)cc1", "growth": "9.95% (active)"},
      {"smiles": "CN1CCN(Cc2ccc(NC(=O)c3cncc(C#Cc4cnc5ccc(OCC(C)(C)O)nn45)c3)cc2C(F)(F)F)CC1", "growth": "-80.4% (active)"},
      {"smiles": "CNC(=O)c1cc(N2CCc3cc(NC(=O)Nc4ccc(Cl)c(C(F)(F)F)c4)ccc32)ccn1", "growth": "88.5% (inactive)"},
      {"smiles": "O=C(CSc1nc2ccccc2c(=O)n1-c1ccc(Cl)cc1)N/N=C/c1ccc(N2CCCCC2)cc1", "growth": "99.5% (inactive)"},
      {"smiles": "CCOc1ccc(C(=O)Nc2ncc(Cc3ccc(F)cc3)s2)cc1", "growth": "-7.6% (active)"},
      {"smiles": "Cc1c(Cl)cccc1S(=O)(=O)Nc1ccc2c(c1)C(=O)N(C1CCC(=O)NC1=O)C2=O", "note": "(stereo not drawn)", "growth": "107% (inactive)"},
      {"smiles": "CC/C(=C/c1cc(OC)ccc1O)c1ccc2cc(OC)ccc2[o+]1", "growth": "71.8% (inactive)"},
      {"smiles": "COc1c(N2CC3CCCNC3C2)c(F)cc2c(=O)c(C(=O)N/N=C/c3ccc4c(c3)OCO4)cn(C3CC3)c12", "note": "(stereo not drawn)", "growth": "103% (inactive)"},
      {"smiles": "CN1CCN(Cc2ccc(NC(=O)c3cncc(C#Cc4cnc5ccc(OCC6(C)COC6)nn45)c3)cc2C(F)(F)F)CC1", "growth": "-75.7% (active)"},
      {"smiles": "O=C(NNc1nc2cc(F)c(F)cc2n2cccc12)c1cnccn1", "growth": "46.2% (inactive)"}
    ]},
    {"test_system": "EKVX NSCLC", "test": "NCI-60 one-dose screen, 48 h (100 = growth as untreated, 0 = no growth, -100 = all killed)", "conditions": "10 µM unless noted", "values": [
      {"smiles": "N#Cc1cccc(CN2CCC3=C(C2)C(=O)N(Cc2ccc(Cl)cc2)C2=NCCN23)c1", "growth": "26.8% (inactive)"},
      {"smiles": "COc1ccc(Oc2ccc(/C=N/NC(=O)CSc3nc4ccccc4c(=O)n3-c3ccc(Cl)cc3)cc2)cc1", "growth": "69.4% (inactive)"},
      {"smiles": "O=C(NNc1nc2cc(F)c(F)cc2n2c(CN3CC4CNCC4C3)ccc12)c1ncccn1", "note": "(stereo not drawn)", "growth": "20% (inactive)"},
      {"smiles": "COc1cc(/C=C2\\C(=O)Nc3cc(Cl)ccc32)ccc1OCc1ccc(F)cc1", "growth": "76.5% (inactive)"},
      {"smiles": "CCn1c2ccccc2c2cc(-n3nncc3-c3ccccc3)ccc21", "growth": "45.5% (inactive)"},
      {"smiles": "N#Cc1cccc(CN2CCC3=C(C2)C(=O)N(Cc2ccc(Cl)cc2)C2=NCCCN23)c1", "growth": "29% (inactive)"},
      {"smiles": "COc1ccc(COc2ccc(/C=C3\\C(=O)Nc4ccccc43)cc2OC)cc1", "growth": "99.8% (inactive)"},
      {"smiles": "O=C(NNc1nc2cc(F)ccc2n2c(CN3CC4CNCC4C3)ccc12)c1cnccn1", "note": "(stereo not drawn)", "growth": "25.9% (inactive)"},
      {"smiles": "COC(=O)C[Se]C(=O)Cc1c(C)n(C(=O)c2ccc(Cl)cc2)c2ccc(OC)cc12", "growth": "15.1% (inactive)"},
      {"smiles": "CCOc1ccc(NC2=C(Cl)C(=O)c3nc(C)ccc3C2=O)cc1", "growth": "-97.5% (active)"},
      {"smiles": "COc1cccc(/C=C(/C)c2ccc3cccc(OC)c3[o+]2)c1O", "growth": "89.6% (inactive)"},
      {"smiles": "NC(N)=Nc1ccc(Oc2cccc(NC(N)=Nc3ccc(Cl)c(C(F)(F)F)c3)c2)cc1", "growth": "64.4% (inactive)"},
      {"smiles": "O=C(NNc1nc2cc(F)ccc2n2c(CN3CCCC3)ccc12)c1cnccn1", "growth": "7.62% (active)"},
      {"smiles": "O=C(NNc1nc2cc(F)cc(F)c2n2cccc12)c1cnccn1", "growth": "8.74% (active)"},
      {"smiles": "O=C(O)c1ccc(-n2cc(CNc3cc(F)c(F)c(F)c3)c(-c3ccc(F)cc3)n2)cc1", "growth": "85.6% (inactive)"},
      {"smiles": "COc1ccc(NC2=C(Cl)C(=O)c3nc(C)ccc3C2=O)cc1OC", "growth": "50.8% (inactive)"},
      {"smiles": "O=C(NNc1nc2cc(F)c(F)cc2n2c(CN3CC4CNCC4C3)ccc12)c1cnccn1", "note": "(stereo not drawn)", "growth": "19.5% (inactive)"},
      {"smiles": "CC(=O)c1cc(C(=O)c2ccc(Br)cc2)n2cc(C)cc(C)c12", "growth": "71.7% (inactive)"},
      {"smiles": "COc1ccc2c(c1)c(CC(=O)[Se]CC(=O)O)c(C)n2C(=O)c1ccc(Cl)cc1", "growth": "103% (inactive)"},
      {"smiles": "CN(C)CCNC(=O)c1ccc(-c2nc3ccc4[nH]ncc4c3c3c2COCC3)cc1", "growth": "33.1% (inactive)"},
      {"smiles": "COc1ccc2c(c1)c(CC(=O)[Se]CCC#N)c(C)n2C(=O)c1ccc(Cl)cc1", "growth": "-82.5% (active)"},
      {"smiles": "CN1CCN(Cc2ccc(NC(=O)c3cncc(C#Cc4cnc5ccc(OCC(C)(C)O)nn45)c3)cc2C(F)(F)F)CC1", "growth": "-31.2% (active)"},
      {"smiles": "O=C(CSc1nc2ccccc2c(=O)n1-c1ccc(Cl)cc1)N/N=C/c1ccc(N2CCCCC2)cc1", "growth": "82.1% (inactive)"},
      {"smiles": "Cc1c(Cl)cccc1S(=O)(=O)Nc1ccc2c(c1)C(=O)N(C1CCC(=O)NC1=O)C2=O", "note": "(stereo not drawn)", "growth": "91.2% (inactive)"},
      {"smiles": "CC/C(=C/c1cc(OC)ccc1O)c1ccc2cc(OC)ccc2[o+]1", "growth": "76.3% (inactive)"},
      {"smiles": "COc1c(N2CC3CCCNC3C2)c(F)cc2c(=O)c(C(=O)N/N=C/c3ccc4c(c3)OCO4)cn(C3CC3)c12", "note": "(stereo not drawn)", "growth": "66.6% (inactive)"},
      {"smiles": "CN1CCN(Cc2ccc(NC(=O)c3cncc(C#Cc4cnc5ccc(OCC6(C)COC6)nn45)c3)cc2C(F)(F)F)CC1", "growth": "-83.3% (active)"},
      {"smiles": "O=C(NNc1nc2cc(F)c(F)cc2n2cccc12)c1cnccn1", "growth": "17% (inactive)"}
    ]}
  ]
}
